Screens as filed in PubChem.
Pf apPOL block: Pf-apPOL DNA polymerase inhibition | Recombinant Pf-apPOL, molecular beacon fluorescence, 1.5 h | inhibition, % at 10 µM | 210,000 compounds, 0.25% hits | AID 1794808
mHTT-CaM PPI inh: inhibitors of human mutant huntingtin-calmodulin interaction; inhibition, % at 15 µM; AlphaScreen His-mHTT/GST-CaM binding, luminescence; 190,000 compounds, 3.6% hits; AID 1671202
Numbers stand for hits; i = inactive; nt = not tested or not shown. This is one part of a sample in which hits are shown more often than they occur. No stated cut-off is given here; in the data, active means inhibition above about 50%; inactive means the rest.

SMILES	Pf apPOL block	mHTT-CaM PPI inh
CCOC(=O)c1ccc(Cl)cc1Nc1ccc([N+](=O)[O-])cc1C(=O)OCC	i	nt
Cc1noc(CNC(=O)Cc2cccc3ccccc23)n1	i	i
CCCCN1C(=O)C(C)(C(=O)NCc2ccc(F)cc2)Oc2cccnc21 (stereo not drawn)	i	i
Cc1ccc(-c2nnc(C)c(N3CCC(C)CC3)n2)cc1	i	82
O=C1C2C3C=CC(C4CC34)C2C(=O)N1c1cccnc1 (stereo not drawn)	i	i
COc1ccc(N2COc3ccc4c(c3C2)OC(=Cc2cc(OC)c(OC)c(OC)c2)C4=O)cc1	i	i
Cc1ccc(/C=C2\Sc3ccccc3N(CC(=O)NCc3ccccn3)C2=O)cc1	i	80.0
Cc1ccc(C2CC(C(F)(F)F)n3ncc(C(=O)Nc4cc(C)ccc4C)c3N2)cc1 (stereo not drawn)	i	i
COc1ccc(Nc2ncc3c(n2)CCN(Cc2ccccc2OC)C3)c(OC)c1	i	i
COc1cc(/C=C2/SC(=Nc3cc(C)cc(C)c3)NC2=O)c([N+](=O)[O-])cc1OC	i	i
COc1cccc2c1OC1(C)CC2NC(=O)N1c1cccc(C(=O)NCc2ccccc2Cl)c1 (stereo not drawn)	i	i
Cc1cccc(NC(=O)CN(C)S(=O)(=O)c2ccc3[nH]c4c(c3c2)CCCC4)c1	i	64
Oc1cccc(C=Nc2c(-c3ccco3)nc3ccccn23)c1	i	i
CC1=CC(=O)C(C(C)C)=C/C1=N\OC(=O)c1ccc(C(C)(C)C)cc1	i	i
CN(CC(=O)N1N=C(c2ccc(F)cc2)CC1c1ccc(F)cc1)C(=O)C1CC1 (stereo not drawn)	i	i
CC(C)c1ccccc1NC(=O)Cc1csc(Nc2ncccn2)n1	i	i
Cn1c(=N)n(CC(O)c2ccc(Cl)c(Cl)c2)c2ccccc21 (stereo not drawn)	i	i
CCCSc1nc(C)c(Cc2ccccc2)c(=O)[nH]1	i	i
Cc1ccccc1OCCn1cc(C=C2C(=O)NC(=O)NC2=O)c2ccccc21	i	51
CC(C)CC1C(=O)N(Cc2cn(Cc3ccco3)nn2)CCS(=O)(=O)N1Cc1ccc(-c2cccc(CO)c2)cc1 (stereo not drawn)	i	59
COc1ccc(Cl)cc1-c1nc(C=Nc2ccccn2)c(O)o1	i	i
CCCn1cc2c3c(cccc31)CN(C(=O)c1ccccc1F)CC2	i	51.5
Nc1cc(C2CCN(C(=O)c3ccc(Br)o3)CC2)no1	i	i
CCCCc1ccc(NC(=O)N2CCc3c(nc[nH]c3=O)C2)cc1	i	i
Cc1cc(C)c(O)c(N=Cc2cccc([N+](=O)[O-])c2O)c1	i	i
SMILES	Pf apPOL block	mHTT-CaM PPI inh
Cc1ccc(C(=O)Nc2cc(=O)[nH]c(=O)[nH]2)cc1[N+](=O)[O-]	i	i
COc1ccc(C(=O)Nc2ccc(I)cc2)c(OC)c1	i	i
O=C(Nc1cccc(Cl)c1)c1ccc(F)c(S(=O)(=O)NCc2ccco2)c1	i	i
NC(=O)C(CCCCC(=O)O)=NO	i	nt
CSc1ccccc1C(=O)N1CCC(n2cnc3cc(C(F)(F)F)ccc32)CC1	i	82
Cc1ccc2ncc3c(=O)n(CC(=O)Nc4cccc(F)c4)[nH]c3c2c1	i	81
O=S(=O)(Cc1ccccc1)NCc1ccc(Cl)cc1	i	i
O=C(NC1CC1)c1ccc(OCC2CCCN(C(=O)C3CC3)C2)cc1 (stereo not drawn)	i	i
COc1cccc(CC(=O)N2CCCC3(C2)Nc2ccccc2NC3=NC(C)(C)C)c1 (stereo not drawn)	i	78
CC(=O)N1CCc2cc(N3CC(C(=O)Nc4ccc(F)c(C)c4)CC3=O)ccc21 (stereo not drawn)	i	i
CCC(=O)N1CCc2sc(C(=O)N3CCN(CC)CC3)cc2C1	i	i
COc1ccc(CC(=O)Nc2sc3c(c2C(N)=O)CCCCCC3)cc1OC	i	i
CCCCOc1ccc(-c2[nH]ncc2Oc2ccccc2)c(O)c1	i	93
COc1ccccc1NC(=O)N1CCC(CCOc2ccccc2)CC1	i	i
Clc1ccc(CN2CCCN(Cc3ccc(Cl)cc3)C2c2cccnc2)cc1	i	nt
CCCN1CCN(c2ncc3c(n2)CCN(Cc2ccc(F)cc2)C3)CC1	i	i
COc1ccc(C)cc1NCc1ccc(SC)cc1	i	59
c1ccc(CSc2nnc3ccc(-c4ccccn4)nn23)nc1	i	i
Cc1ccc(C)c(S(=O)(=O)N2CCN(C)CC2)c1	i	i
COc1ccc(Cl)cc1S(=O)(=O)NCCC1CCN(C(=O)c2ccccc2)CC1	i	76.7
COC(=O)c1ccc(OCC2c3cc(OC)c(OC)cc3CCN2C(=O)c2cc(OC)cc(OC)c2)cc1 (stereo not drawn)	i	i
CC1C(=O)N2CCCc3cc(NC(=O)C(=O)NCCc4c[nH]c5ccccc45)cc1c32 (stereo not drawn)	i	76
CCC(C)NS(=O)(=O)c1ccc2[nH]c3c(c2c1)CCCC3 (stereo not drawn)	i	i
Cn1nc(C(=O)NCc2ccc(Cl)cc2)c2c1CCN(C(=O)C1CCCC1)C2	i	92
CSc1nnc(-c2nn(C)c3c2CN(C(=O)c2ccoc2)CC3)n1C	i	i
SMILES	Pf apPOL block	mHTT-CaM PPI inh
CC(=O)NC(c1ccco1)c1ccc2cccnc2c1O (stereo not drawn)	i	100
CCCN(CC1CC1)c1cc2c(c3c1ccn3C)C1CCC2O1 (stereo not drawn)	i	i
O=C1NN(c2ccc(Br)cc2)C(=O)/C1=C/c1cc([N+](=O)[O-])c(Cl)cc1Cl	i	95
Cc1cccc(C(=O)N2N=C(c3ccc(Cl)cc3)CC2(O)C(F)(F)F)c1 (stereo not drawn)	i	89
CC(C)(C)C(=O)N1CCCC(C(=O)Nc2sc3c(c2C(N)=O)CCCC3)C1 (stereo not drawn)	i	i
Oc1ccc2ccccc2c1CN1CCCCC1	i	nt
COc1ccc(Cl)cc1NC(=O)CCN1CCN(C)CC1	55	i
Cc1c(NC(=O)c2ccccc2F)cccc1-c1nc2cc(Cl)ccc2o1	i	i
O=C(O)c1ccc(O)c(C=Nc2ccc(Br)cc2)c1	i	85.0
CCOc1ccc(/C=C(\C#N)c2nc3ccccc3s2)cc1OC	i	i
COc1cc(OC)c(OC)cc1CN1CCc2nc(Nc3ccc(F)cc3)ncc2C1	i	70
COc1ccc(-c2c3c(=O)n(C)c(=O)n(C)c3cn2-c2ccc(C)cc2C)cc1	i	i
Cc1ccc2nc(C(=O)NCc3ccccc3C)cn2c1	i	i
Cc1ccc(-n2cc(-c3ccc4c(c3)OCO4)[nH]c2=O)cc1Cl	i	86
CCCN1C(=O)Cc2cc(C(=O)N3CCOCC3)ccc21	i	i
Cc1ccc(N2CCN(Cc3nc(C(=O)N4CCCC4)cs3)CC2)cc1C	i	i
Cc1ccc(NCC(O)Cn2c(C)c(C)c3ccccc32)cc1C (stereo not drawn)	i	71
CN1CCc2cc(C(CNC(=O)c3cccs3)N3CCOCC3)ccc21 (stereo not drawn)	i	95
Cc1nc2c(C(=O)NCCC(C)C)cnn2c(C)c1Cc1cccc(Cl)c1	i	i
CCOc1ccc(NC2=CC(=NS(=O)(=O)c3ccccc3)c3ccccc3C2=O)cc1	i	66
COc1ccc(N2CCN(C(=O)c3ccc(C#Cc4ccccc4)cc3)CC2)cc1	i	i
Cc1ccc(C)c(S(=O)(=O)N2CCCC(C)(C(=O)NCc3ccccc3)C2)c1 (stereo not drawn)	i	i
N#CC1=C(N)Oc2n[nH]c(-c3ccc(Cl)c(Cl)c3)c2C1c1cccc(O)c1 (stereo not drawn)	i	100
